Data: PubChem BioAssay
The source made the active and inactive calls.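 Rule for the calls: active = compound that reduces growth-factor-driven endothelial tube area in a mixed cell culture, no cutoff stated; inactive = the rest.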

Assay: inhibition of endothelial tube formation, primary screen, imaging, VEGF stimulated, CD31 staining, tube area, NPC library (AID 1117340)
Details: VEGF-stimulated ADSC/ECFC co-culture, at 10 µM, active compounds read high

Structure (SMILES) | tube area decrease
Cc1cc2c(OCC(CNC(C)(C)C)OC(=O)c3ccccc3)cccc2[nH]1 (stereo not given) | -1.9% (inactive)
CC(CNC1CCCCC1)OC(=O)c1ccccc1 (stereo not given) | 19.9% (inactive)
C[C@]12CC[C@H]3[C@@H](CCC4=CC(=O)CC[C@@]43C)[C@@H]1CC[C@@H]2C(=O)CO | 34.3% (inactive)
CCc1cccc(CC)c1NC(=O)CN(CC(=O)O)CC(=O)O | 7.4% (inactive)
CCC(=O)c1ccc(O)cc1 | 5.9% (inactive)
FCOC(C(F)(F)F)C(F)(F)F | 8.2% (inactive)
COc1ccccc1Oc1c(NS(=O)(=O)c2ccc(C(C)(C)C)cc2)nc(-c2ncccn2)nc1OCCO | 4.9% (inactive)
CCC(C)(CN(C)C)OC(=O)c1ccccc1 (stereo not given) | -3.6% (inactive)
OC[C@@H](O)[C@@H](O[C@@H]1O[C@H](CO)[C@H](O)[C@H](O)[C@H]1O)[C@H](O)[C@@H](O)CO | -0.6% (inactive)
CC1(C)CC1C(=O)NC(=CCCCCSCC(N)C(=O)O)C(=O)O (stereo not given) | 26.1% (inactive)
C/C(=C(\CCOP(=O)(O)O)SC(=O)c1ccccc1)N(C=O)Cc1cnc(C)nc1N | -4.8% (inactive)
CC[N+](C)(CC)CCOC(=O)C1c2ccccc2Oc2ccccc21 | -0.8% (inactive)
CN1CCN(CCCN2c3ccccc3Sc3ccc(S(=O)(=O)N(C)C)cc32)CC1 | 108% (active)
O=C(O)CCc1nc2ccccc2[nH]1 | -5.8% (inactive)
OC(CCCN1CCCCC1)(c1ccccc1)c1ccccc1 | 3.9% (inactive)
NS(=O)(=O)c1cc(C(=O)O)cc(N2CCCC2)c1Oc1ccccc1 | -7% (inactive)
CN(CCCCCCCCCCN(C)C(=O)Oc1cccc([N+](C)(C)C)c1)C(=O)Oc1cccc([N+](C)(C)C)c1 | -9.4% (inactive)
CC(C(=O)O)c1ccc(C(=O)c2ccccc2)s1 (stereo not given) | 4% (inactive)
CN1CCCN(C(c2ccccc2)c2ccc(Cl)cc2)CC1 (stereo not given) | 38.7% (inactive)
O=C1CC[C@@H](C(=O)O)N1 | 9.1% (inactive)

Structure (SMILES) | tube area decrease
CCOC(=O)Nc1ccc2c(c1)N(C(=O)CCN1CCOCC1)c1ccccc1S2 | 4% (inactive)
COc1ccc(-c2cc(=S)ss2)cc1 | -0.7% (inactive)
CN1CCN(C2=Nc3ccccc3Sc3ccc(Cl)cc32)CC1 | 39.2% (inactive)
CCCNC(C)C(=O)Nc1c(C)csc1C(=O)OC (stereo not given) | 5.2% (inactive)
O=C(O)Cc1sc(-c2ccccc2)nc1-c1ccc(Cl)cc1 | 11.7% (inactive)
NS(=O)(=O)c1cc2c(cc1Cl)NC(CC1CCCC1)NS2(=O)=O (stereo not given) | 35.3% (inactive)
O=C(O)c1ccc[n+]([O-])c1 | 11.3% (active)
CN(C)CCn1nnnc1SCC1=C(C(=O)O)N2C(=O)[C@@H](NC(=O)Cc3csc(N)n3)[C@H]2SC1 | -30.8% (inactive)
CC(C)(C)C(=O)OCOC(=O)[C@@H]1N2C(=O)[C@@H](NC(=O)[C@H](N)c3ccccc3)[C@H]2SC1(C)C | -15.2% (inactive)
COCC(=O)Nc1c(I)c(C(=O)NCC(O)CO)c(I)c(C(=O)N(C)CC(O)CO)c1I (stereo not given) | -13.9% (inactive)
C1CCN2C[C@@H]3C[C@@H](CN4CCCC[C@@H]34)[C@H]2C1 | -8.8% (inactive)
Cc1c(-c2ccccc2)oc2c(C(=O)OCCN3CCCCC3)cccc2c1=O | 19.4% (inactive)
CCCCN1C[C@H](O)[C@@H](O)[C@H](O)[C@H]1CO | 8.1% (inactive)
NC(=O)OCC(O)COc1ccc(Cl)cc1 (stereo not given) | -23.7% (inactive)
CCCCc1cc2ccccc2c(OCCN(C)C)n1 | 15.9% (inactive)
O=C1[O][Bi][O]c2ccccc21 | -3.4% (inactive)
C[N+]1(C)CCC(=C(c2ccccc2)c2ccccc2)CC1 | 23.2% (inactive)
CC(C)NC[C@@H](O)COc1ccc(CC(N)=O)cc1 | -23.3% (inactive)
OCc1ccccn1 | -15.2% (inactive)
CN1CCCC(CC2c3ccccc3Sc3ccccc32)C1 (stereo not given) | 54.2% (active)
